Assay results as given in the antibiotic and cytotoxicity screens of Wong et al. (2023).
The campaign covered roughly 39,000 compounds. About 3,300 (8.5%) were called active. This excerpt belongs to a sample that is enriched for actives.

System: HepG2
Assay: cytotoxicity call (relative viability < 0.9)
Details: 10 µM

| SMILES | cytotoxicity call |
| --- | --- |
| C[C@H](CO)N1C[C@H](C)[C@@H](CN(C)Cc2ccncc2)OCCCC[C@H](C)Oc2ccc(NC(=O)C3CCCCC3)cc2C1=O | inactive |
| COCC(=O)Nc1ccc2c(c1)C(=O)N(C)[C@@H]1CC[C@H](CC(=O)NCc3ccc(OC)cc3)O[C@H]1CO2 | inactive |
| C[C@H]1CN([C@@H](C)CO)C(=O)Cc2cc(NC(=O)NC3CCCCC3)ccc2O[C@@H]1CN(C)S(=O)(=O)c1cn(C)cn1 | inactive |
| C[C@@H]1CN([C@@H](C)CO)C(=O)c2cccc(N(C)C)c2O[C@@H]1CN(C)S(=O)(=O)c1ccc(Cl)cc1 | inactive |
| CO[C@H]1CN(C)C(=O)c2cc(NS(C)(=O)=O)ccc2OC[C@@H](C)N(C(=O)C2CCOCC2)C[C@H]1C | inactive |
| CNC[C@H]1Oc2cc(C#CC(C)(C)O)ccc2S(=O)(=O)N([C@H](C)CO)C[C@H]1C | inactive |
| C=CCOC(=O)[C@@H]1[C@H]2C(=O)O[C@H](c3ccccc3)[C@H](c3ccccc3)N2[C@H](c2ccc(OCCOC(=O)NCCCCCC(=O)NO)cc2)[C@]12C(=O)Nc1ccc(I)cc12 | inactive |
| COc1ccc2c3c([nH]c2c1)[C@H](CO)N(C[C@]13CCN(CC1)C(=O)CN(C)C)S(=O)(=O)C | inactive |
| C[C@H]1CN([C@@H](C)CO)C(=O)Cc2cc(NC(=O)C3CC3)ccc2O[C@@H]1CN(C)S(=O)(=O)c1cn(C)cn1 | inactive |
| Cc1noc(C)c1S(=O)(=O)N(C)C[C@@H]1OCc2cnnn2CCCC(=O)N([C@@H](C)CO)C[C@H]1C | inactive |
| CC(=O)NCCCC[C@@H]1NC(=O)[C@H]2C[C@@H](C(=O)NCCCCCCN(C)C)[C@@H](c3ccc(O)cc3)N2C1=O | inactive |
| CC(=O)OC1C(=O)C2(C)C(O)CC3OCC3(OC(C)=O)C2C(OC(=O)c2ccccc2)C2(O)CC(OC(=O)C(O)C(NC(=O)c3ccccc3)c3ccccc3)C(C)=C1C2(C)C (configuration not stated) | active |
| C[C@@H]1CN([C@@H](C)CO)C(=O)c2c(c3ccccc3n2C)-c2ccccc2CO[C@H]1CN(C)C(=O)Nc1cccc(C(F)(F)F)c1 | active |
| C[C@H]1CN([C@@H](C)CO)C(=O)CCCn2nncc2CO[C@@H]1CN(C)C(=O)c1cc(-c2ccccc2)on1 | inactive |
| COc1cc(NS(C)(=O)=O)ccc1Nc1c2ccccc2nc2ccccc12 | active |
| C[C@H](CO)N1C[C@H](C)[C@H](CN(C)S(=O)(=O)c2ccccc2)Oc2c(NC(=O)c3ccncc3)cccc2C1=O | inactive |
| C[C@@H]1CN([C@@H](C)CO)C(=O)c2cc(NC(=O)Nc3ccccc3)ccc2O[C@@H](C)CCCCO[C@@H]1CN(C)Cc1ccc2c(c1)OCO2 | active |
| C[C@@H]1O[C@@H](OC[C@H]2O[C@@H](OCCc3ccccc3)[C@H](O)[C@@H](O)[C@@H]2O)[C@H](O)[C@H](O)[C@H]1O | inactive |
| C=CCN1C(=O)[C@@H]2[C@@H](C1=O)[C@@H]1C=C[C@@H]2C1 | inactive |
| COc1ccc([C@@H]2CC=CC[C@@H](C)Oc3ccccc3C(=O)N(C)[C@H](Cc3ccccc3)C(=O)N2)c(OC)c1 | inactive |
| COc1ccc(S(=O)(=O)Nc2ccc3c(c2)CC(=O)N([C@H](C)CO)C[C@H](C)[C@@H](CN(C)C)O3)cc1 | inactive |
| C[C@H]1CN([C@@H](C)CO)C(=O)Cc2cc(NC(=O)Nc3ccc(C(F)(F)F)cc3)ccc2O[C@@H]1CN(C)Cc1ccc2c(c1)OCO2 | inactive |
| Cc1ccc(S(=O)(=O)N(C)C[C@H]2OCCCC[C@H](C)Oc3ccc(NC(=O)Nc4c(C)noc4C)cc3C(=O)N([C@@H](C)CO)C[C@@H]2C)cc1 | inactive |
| C[C@H]1CN([C@@H](C)CO)C(=O)Cc2cc(NC(=O)Cc3ccccc3)ccc2O[C@H]1CN(C)Cc1ccc(C(F)(F)F)cc1 | inactive |
| Clc1ccc(Cn2ccnc2)cc1 | inactive |
| C[C@@H]1CN([C@H](C)CO)S(=O)(=O)c2ccc(C#Cc3cccnc3)cc2O[C@H]1CN(C)C(=O)CN(C)C | inactive |

| SMILES | cytotoxicity call |
| --- | --- |
| O=C(C[C@@H]1CC[C@@H]2[C@H](COC[C@H](O)CN2C(=O)Nc2ccc(Cl)cc2)O1)NC1Cc2ccccc2C1 | inactive |
| C[C@@H]1CCCCO[C@H](CN(C)Cc2ccc3c(c2)OCO3)[C@@H](C)CN([C@@H](C)CO)C(=O)c2cc(NC(=O)C3CCCCC3)ccc2O1 | inactive |
| C[C@@H]1CCCCO[C@@H](CN(C)C(=O)CCC(F)(F)F)[C@@H](C)CN([C@H](C)CO)C(=O)c2cc(NC(=O)Cc3ccccc3)ccc2O1 | inactive |
| Cc1noc(C)c1S(=O)(=O)N(C)C[C@@H]1Oc2ccc(NS(=O)(=O)c3cn(C)cn3)cc2CC(=O)N([C@H](C)CO)C[C@@H]1C | inactive |
| COc1ccc(S(=O)(=O)Nc2ccc3c(c2)C(=O)N([C@@H](C)CO)C[C@H](C)[C@H](CN(C)Cc2ccc(C(F)(F)F)cc2)OCCCC[C@H](C)O3)cc1 | active |
| C[C@@H]1CN([C@@H](C)CO)C(=O)Cc2cc(NC(=O)Cn3cnnn3)ccc2O[C@H]1CN(C)C(=O)NC1CCCCC1 | inactive |
| CC(=O)N(O)CCCCCNC(=O)CC(O)(CC(=O)NCCCCCN(O)C(C)=O)C(=O)O | inactive |
| C[C@@H]1CN([C@@H](C)CO)S(=O)(=O)c2ccc(C#CC3(O)CCCC3)cc2O[C@@H]1CN(C)C(=O)c1cccnc1 | inactive |
| C[C@@H]1CN([C@H](C)CO)C(=O)c2cccc(NC(=O)Nc3ccc(C(F)(F)F)cc3)c2O[C@@H]1CN(C)C(=O)Nc1cccc2ccccc12 | inactive |
| COc1ccc([Si](C)(C)[C@H]2[C@H](CC(=O)N(CCO)Cc3ccccc3)O[C@@]3(C(=O)N(Cc4ccc(N5CCOC5=O)cc4)c4ccccc43)[C@@H]2C)cc1 | inactive |
| COCC#Cc1cnc2c(c1)C(=O)N([C@@H](C)CO)C[C@H](C)[C@H](CN(C)S(=O)(=O)c1cn(C)cn1)O2 | inactive |
| COc1ccc(S(=O)(=O)Nc2ccc3c(c2)C(=O)N([C@@H](C)CO)C[C@H](C)[C@@H](CN(C)Cc2ccc4c(c2)OCO4)OCCCC[C@@H](C)O3)cc1 | inactive |
| CCc1ccc(Nc2c3c(nc4ccccc24)CCCC3)cc1 | active |
| Cc1ccc(S(=O)(=O)Nc2ccc3c(c2)C(=O)N([C@@H](C)CO)C[C@H](C)[C@@H](CN(C)S(=O)(=O)c2ccc(Cl)cc2)OCCCC[C@H](C)O3)cc1 | active |
| COc1nc2ccc(Br)cc2cc1[C@@H](c1ccccc1)[C@@](O)(CCN(C)C)c1cccc2ccccc12 | inactive |
| C[C@H]1CN([C@@H](C)CO)C(=O)c2cc(NS(=O)(=O)c3ccc(F)cc3)ccc2O[C@@H]1CN(C)S(=O)(=O)c1cn(C)cn1 | inactive |
| C[C@@H]1CCCCO[C@@H](CN(C)S(=O)(=O)c2ccc(Cl)cc2)[C@H](C)CN([C@@H](C)CO)C(=O)c2cc(NS(=O)(=O)c3cccs3)ccc2O1 | active |
| N#Cc1cn(C2CCCCC2)c(=O)[nH]c1=O | inactive |
| COC(=O)[C@H](Cc1ccccc1)N1CC2=C[C@@H]([C@@H](O)CCn3cc(C(=O)NO)nn3)n3c(=O)n(C)c(=O)n3[C@@H]2[C@@H](C2CC2)O1 | inactive |
| O=c1c(-c2ccc(O)cc2)coc2c([C@H]3O[C@H](CO)[C@@H](O)[C@H](O)[C@H]3O)c(O)ccc12 | inactive |
| COC(=O)CCCCCNc1n[nH]c(=O)[nH]c1=O | inactive |
| C[C@@H]1CN([C@H](C)CO)C(=O)c2cc(NS(C)(=O)=O)ccc2O[C@H]1CN(C)Cc1ccc(C(=O)Nc2ccccc2N)cc1 | inactive |
| C[C@@H]1CN([C@@H](C)CO)C(=O)Cc2cc(NC(=O)CCCN(C)C)ccc2O[C@@H]1CN(C)Cc1ccc(Oc2ccccc2)cc1 | active |
| CC(C)CC#Cc1ccc2c(c1)O[C@H](CN(C)C(=O)c1ccncc1)[C@H](C)CN([C@H](C)CO)S2(=O)=O | inactive |
| C[C@@H]1CN([C@@H](C)CO)C(=O)c2cc(NC(=O)Cc3cn(C)c4ccccc34)ccc2O[C@H]1CN(C)Cc1ccc(Cl)c(Cl)c1 | active |
| C[C@H](CO)N1C[C@H](C)[C@H](CN(C)C(=O)NC2CCCCC2)OCCCC[C@H](C)Oc2ccc(NC(=O)NC3CCCCC3)cc2C1=O | inactive |

| SMILES | cytotoxicity call |
| --- | --- |
| CCC(=O)Nc1cccc([C@@H](CCc2ccc(OC)c(OC)c2)OC(=O)[C@@H]2CCCCN2C(=O)C(=O)C(C)(C)CC)c1 | inactive |
| C[C@@H]1CN([C@H](C)CO)S(=O)(=O)c2ccc(-c3ccncc3)cc2O[C@H]1CN(C)S(=O)(=O)c1ccccc1F | inactive |
| C[C@H](CO)N1C[C@H](C)[C@@H](CN(C)C(=O)Nc2ccc3c(c2)OCO3)OCCCC[C@H](C)Oc2ccc(NC(=O)c3ccccc3)cc2C1=O | inactive |
| C[C@H](CO)N1C[C@H](C)[C@@H](CN(C)S(=O)(=O)c2ccc(F)cc2)Oc2ccc(NS(C)(=O)=O)cc2C1=O | inactive |
| C[C@@H]1CCCCO[C@@H](CN(C)C(=O)Nc2ccc(F)cc2)[C@@H](C)CN([C@H](C)CO)C(=O)c2cc(NS(=O)(=O)c3ccc(Cl)cc3)ccc2O1 | inactive |
| O=C(C[C@H]1C[C@@H]2c3cc(NC(=O)Nc4ccc(C(F)(F)F)cc4)ccc3O[C@@H]2[C@@H](CO)O1)NC1CCCCC1 | inactive |
| C[C@@H]1CN([C@@H](C)CO)C(=O)c2cc(NC(=O)C3CCCCC3)ccc2O[C@@H](C)CCCCO[C@@H]1CN(C)S(=O)(=O)c1ccc(Cl)cc1 | inactive |
| C[C@@H]1CN([C@H](C)CO)C(=O)Cc2cc(NC(=O)Nc3ccc(C(F)(F)F)cc3)ccc2O[C@H]1CN(C)Cc1ccc2c(c1)OCO2 | inactive |
| O=C(N/N=C/[C@H](O)[C@H](O)[C@@H](O)[C@@H](O)CO)c1ccccn1 | inactive |
| COc1ccc(NC(=O)Nc2cccc3c2O[C@@H](CN(C)Cc2ccc(-c4ccccc4)cc2)[C@@H](C)CN([C@@H](C)CO)C3=O)cc1 | inactive |
| Cc1ccc(S(=O)(=O)Nc2ccc3c(c2)C(=O)N([C@H](C)CO)C[C@H](C)[C@@H](CN(C)C(=O)Nc2ccc4c(c2)OCO4)OCCCC[C@@H](C)O3)cc1 | inactive |
| C[C@@H]1CN([C@H](C)CO)C(=O)c2cc(NS(=O)(=O)c3ccccc3)ccc2O[C@@H]1CN(C)S(=O)(=O)c1ccc(F)cc1 | inactive |
| C[C@H]1CN([C@@H](C)CO)S(=O)(=O)c2ccc(-c3ccncc3)cc2O[C@H]1CN(C)Cc1ccc(Oc2ccccc2)cc1 | inactive |
| C[C@@H]1CN([C@@H](C)CO)C(=O)Cc2cc(NS(C)(=O)=O)ccc2O[C@@H]1CN(C)Cc1ccc(C(F)(F)F)cc1 | inactive |
| C[C@@H]1CN([C@@H](C)CO)C(=O)c2cc(NC(=O)c3ccccc3)ccc2O[C@@H](C)CCCCO[C@H]1CN(C)S(=O)(=O)c1ccc(Cl)cc1 | active |
| COc1ccc2[nH]cc(CCNC(C)=O)c2c1 | inactive |
| C[C@@H]1CCCCO[C@H](CN(C)S(=O)(=O)c2cccs2)[C@H](C)CN([C@@H](C)CO)C(=O)c2cc(NC(=O)Nc3ccc(C(F)(F)F)cc3)ccc2O1 | active |
| C[C@H]1CN([C@@H](C)CO)C(=O)c2cc(NC(=O)CCCN(C)C)ccc2O[C@H]1CN(C)Cc1ccccc1 | inactive |
| C[C@@H]1CN([C@H](C)CO)C(=O)CCCn2nncc2CO[C@@H]1CN(C)C(=O)CCCN(C)C | inactive |
| C[C@H](CO)N1C[C@H](C)[C@@H](CN(C)CC2CCCCC2)Oc2ccc(NC(=O)CCCCCC(=O)Nc3ccccc3N)cc2C1=O | active |
| COc1ccc(NC(=O)N(C)C[C@@H]2Oc3ccc(NC(=O)Cn4cnnn4)cc3C(=O)N([C@@H](C)CO)C[C@@H]2C)cc1 | inactive |
| O=C(N[C@H](c1ccc(F)cc1)c1ccc2ccccc2n1)C1CCN(CCOc2ccc(Cl)cc2Cl)CC1 | inactive |
| C[C@@H]1CN([C@H](C)CO)C(=O)c2cc(C#CC3(O)CCCC3)cnc2O[C@H]1CN(C)S(=O)(=O)c1ccccc1 | inactive |
| C[C@H]1CN([C@@H](C)CO)C(=O)c2cc(NC(=O)Nc3ccc4c(c3)OCO4)ccc2O[C@@H]1CN(C)C(=O)Nc1ccc(C(F)(F)F)cc1 | inactive |
| C[N+](C)(C)CCCC[C@@H]1NC(=O)[C@H]2C[C@@H](C(=O)NCc3ccc(F)cc3)[C@@H](c3ccc(O)cc3)N2C1=O | inactive |
